# Source: PubChem BioAssay AID1259417 (TB Discovery Research, Infectious Disease Research Institute, 2018)
# Screen size: about 1,100 compounds; about 760 (69%) were called active. No rule for the calls is given here. The set was probably picked from earlier hits. The list shows a part of the results.
# Experiment: M. tuberculosis growth inhibition, HTS (AID 1259417);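 also: bacteria grown with compound for 5 days at 37 °C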
# Details: stronger effect = higher value, concentration not given here
# [1] = M. tuberculosis DsRed fluorescence growth inhibition
# [2] = M. tuberculosis growth inhibition
Structure (SMILES),inhibition [1],inhibition [2] [%]
Cc1nc2ccc(C(=O)OCc3cccc(F)c3)cc2nc1C,19.1% (active),60.3
COC(=O)c1c(NC(=O)c2c(F)c(F)c(F)c(F)c2F)sc2c1CCC2,98.2% (active),95.8
CCOC(=O)COc1ccc(S(=O)(=O)N2CCc3ccccc3C2)cc1,80.1% (active),96.9
O=C(Nc1ccccc1-c1ccccc1)C(Cl)(Cl)Cl,100% (active),99.6
Cc1ccc(-c2csc3ncn(C(C)C(=O)OCc4ccccc4Cl)c(=O)c23)cc1 (centres undefined),-5.81% (inactive),4.87
Cc1c(Cc2ccc(Cl)cc2)c(NCCCN(C)C)n2c(nc3ccccc32)c1C#N,14.4% (inactive),-9.38
O=C(OCn1nnc2ccccc2c1=O)c1ccco1,20.6% (active),47
Cc1cccc(Nc2nc(-c3ccccn3)cs2)n1,91.2% (active),97.6
CCOC(=O)Cn1nnc(-c2ccc(OCc3ccccc3C)cc2)n1,91.8% (active),96.9
CSc1ccc(C(=O)C2CCCN(Cc3cc4ccccc4[nH]3)C2)cc1 (centres undefined),4.22% (inactive),-24.7
CCc1ccc(/C=C/C(=O)C2C(=O)c3ccccc3C2=O)cc1,100% (active),99.5
COC(=O)C(CC(C)C)NC(=O)/C=C/c1ccccc1Cl (centres undefined),11.6% (inactive),28.6
C=CCn1c(=NC(=O)c2ccc([N+](=O)[O-])s2)sc2cc(S(N)(=O)=O)ccc21,59.9% (active),94.9
N#Cc1ccc(-c2ccc(OCC(N)=O)cc2)cc1,17.9% (active),86.6
CCCCOc1ccc(C(=O)Nc2nnc(-c3ccco3)o2)cc1,44.2% (active),26
Cc1ccc(NCc2nnc(SCC(=O)OC3CCCCC3)o2)c(C)c1,91.7% (active),95
CC(C)(C)c1ccc(C(=O)Nc2nnc(-c3ccncc3)o2)cc1,64.6% (active),77.1
CCOC(=O)c1c(NC(=O)c2cccc(OC)c2)sc(C)c1-c1ccccc1,0.932% (inactive),-15.9
COc1ccccc1C1=Nc2cccc3cccc(c23)N1,45.9% (active),45.8

Structure (SMILES),inhibition [1],inhibition [2] [%]
COC(=O)CSc1nc2ccccc2nc1SCC(=O)OC,11.6% (active),37.2
O=C(CSc1nnc(Cc2ccccc2)o1)NCCc1ccccc1,63.5% (active),42
COc1ccc2c(c1)CCC1Sc3ccccc3N=C21 (centres undefined),1.21% (inactive),17
Cc1ccc(-c2nnc(N3CCN(C(=O)c4ccco4)CC3)c3ccccc23)cc1,3.3% (inactive),-1.04
CCOC(=O)c1cc(-c2ccccc2)sc1NC(=S)NC1CCN(Cc2ccccc2)CC1,18.5% (inactive),1.16
O=C(Oc1c(Cl)cc(Cl)c2cccnc12)c1cc(S(=O)(=O)N2CCCCC2)ccc1Cl,98.6% (active),99.4
COC(=O)COc1ccc(-c2ccc(C)cc2)cc1,35.7% (active),70.9
CCCCOc1ccc(C(=O)Nc2nnc(-c3ccncc3)o2)cc1,18.1% (active),42.4
O=C(Oc1ccc(Cl)cc1)c1ccc(S(=O)(=O)c2ccc(Cl)cc2)cc1,55.3% (active),74.8
O=C(NCCc1ccc(Cl)cc1)c1ccc(CNc2c(N3CCOCC3)c(=O)c2=O)cc1,96% (active),88.6
O=C(Nc1nnc(C2=COCCO2)o1)c1ccc(F)cc1,17.6% (inactive),29.2
CCN(CC)C(=S)NC(=O)c1ccc(Cl)cc1,0.912% (inactive),0.451
CCOC(=O)Cn1nnc(-c2ccc(OCc3ccccc3F)cc2)n1,50% (active),91.6
C=CCOC(=O)COc1ccc2c(C)c(-c3ccccc3)c(=O)oc2c1,71.8% (active),92.5
CCOc1cc(C(=O)ON=C(N)Cc2ccc(Cl)cc2Cl)cc(OCC)c1OCC,4.39% (inactive),-6.22
CCOC(=O)C1CCN(C2=NC(=O)C(=Cc3ccc(Cl)cc3Cl)S2)CC1,51.5% (active),55.8
O=C(Nc1nnc(-c2ccc3c(c2)CCCC3)o1)c1ccc(Cl)cc1Cl,-1.63% (inactive),-9.7
COC(=O)CSc1nc2c(c(-c3ccco3)c1C#N)CCCC2,2.74% (inactive),-22.6
CC1=NN(c2nc(-c3ccc(Cl)cc3)cs2)C(=O)C1C (centres undefined),4.11% (inactive),7.17

Structure (SMILES),inhibition [1],inhibition [2] [%]
O=C(COc1ccc(C(=O)NCc2ccccc2)cc1)OC1CCCCC1,37.7% (active),52.9
COc1ccc(Nc2nc(-c3ccccn3)cs2)c(OC)c1,92.1% (active),83.9
COc1ccc(-c2nc(NC(=O)c3ccccc3)n[nH]2)cc1OC,97.2% (active),96.7
CCOc1cc(CNC(C)C23CC4CC(CC(C4)C2)C3)cc(Cl)c1OCC(=O)NC(C)(C)C (centres undefined),99.2% (active),98.2
CN(Cc1nc2ccccc2c(=O)[nH]1)Cc1nc2ccsc2c(=O)[nH]1,97.2% (active),96.7
Cc1ccc(OCC(O)CN2CCN(CC(O)COc3ccc(C)cc3C)CC2)c(C)c1 (centres undefined),6.73% (active),45.2
COc1ccc(N2C(=O)C(F)(F)C2c2ccccc2F)cc1 (centres undefined),33.6% (active),75.8
Cc1nnc(NC(=O)c2ccc3ccccc3c2)o1,98.3% (active),99.1
O=C(Nc1sc2c(c1C(=O)NCc1ccco1)CCC2)c1ccccc1[N+](=O)[O-],3.29% (inactive),-5.87
CCN(CC)c1ccc(NC(=S)NCc2ccc(Cl)cc2)cc1,72.5% (active),88.7
Cc1cccc(Nc2nc(N)nc(CN3CCN(c4cccc(Cl)c4)CC3)n2)c1,33.7% (active),47.4
Cc1nc2ccccc2n1CC(O)COc1ccc(C2C=CCC2)cc1 (centres undefined),101% (active),101
Clc1ccc(C2=CC(c3ccc(Cl)cc3)n3nnnc3N2)cc1 (centres undefined),43.4% (active),39.3
O=C(OCC(=O)N1CCCCC1)c1cc2ccccc2cc1O,47.8% (active),88.2
CCN(CC)c1cccc(Oc2nc([N+](=O)[O-])nn2C)c1,96.8% (active),95.7
O=C(Nc1nnc(-c2ccc3c(c2)CCCC3)o1)c1ccccc1Cl,-2.21% (inactive),-7.28
CCOC(=O)c1c(NC(=O)c2ccccc2C)sc(C)c1-c1ccc(OC)c(OC)c1,-3.52% (inactive),-17.9
C1=CC2CC1CC2CN1CCC(N(CCc2ccccc2)Cc2ccccc2)CC1 (centres undefined),99.4% (active),96.9
Cc1ccc(C(=O)NCCC23CC4CC(CC(C4)C2)C3)cc1,100% (active),97.3
